36 compounds from PubChem BioAssay (NCI) can be followed below.

Compounds without any hit were thinned out: in the full panel of roughly 83,000, 20% have a hit.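 Treatment: one concentration, 48 hours, 96-well format. Scoring: percent growth, with anything below 10 considered active.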 Active and inactive are the calls of the source.

The experiment deals with MDA-MB-468 breast. Description: NCI-60 one-dose screen, 48 h (100 = growth as untreated, 0 = no growth, -100 = all killed). Particulars: 10 µM unless noted.
Take `Cc1ncc(-c2ccoc2)c(NC2CCCCCC2)n1`: the growth was 105% (inactive).

Consider `CCOC(=O)n1cc(-c2nonc2-c2cn(C)c3ccccc23)c2ccccc21`, for which the growth was 13.1% (inactive).

Consider `CN(C)c1ccc(CNCCO)cc1`, for which the growth is 105% (inactive).

For the compound `CCCCn1c(Cc2ccc(Cl)cc2)nc2cc(OC)c(OC)cc2c1=O`, the growth was 58.6% (inactive).

`CCN(CC)c1cn(-c2ccc(S(N)(=O)=O)cc2)nn1`: the growth was 91.9% (inactive).

`COc1cc(/C=C2\C(=O)N(c3c(Cl)cccc3Cl)c3ccccc32)cc(OC)c1OCCCCCCn1c2ccccc2c(=O)c2ccccc21`: the growth was 108% (inactive).

Regarding `C=C(C)[C@@H]1CC[C@]2(C(=O)NC3CCCCC3)CC[C@]3(C)[C@H](CC[C@@H]4[C@@]5(C)CCCNC(C)(C)[C@@H]5CC[C@]43C)[C@@H]12`, the growth is -85.4% (active).

Turning to `CC(C)NC(=O)N/C=C(\C#N)C(N)=O`, the growth is 93.6% (inactive).

With `CCNCCNc1cc(-c2ccc(Cl)c(Cl)c2)c(C#N)c2nc3ccccc3n12`, the growth is -80.9% (active).

Regarding `Cc1c(C(=O)Nc2nc(-c3ccccc3)cs2)nnn1-c1ccccc1Br`, the growth is -1.78% [50 µM] (active).

As to `Cc1ccc2nc(C[n+]3ccc4ccccc4c3)ccc2c1`, the growth was -3.95% (active).

For `COC(=O)c1ccc2oc(NC(=O)c3ccc(Nc4ccc([N+](=O)[O-])cc4C)c([N+](=O)[O-])c3)nc2c1`, the growth is 102% (inactive).

For the compound `CCC(=C(c1ccc(OCCCN(C)C)cc1)c1ccc(OCCCN(C)C)cc1)c1ccc(Cl)cc1`, the growth is -74.4% (active).

With `CCCOc1ccc(/C=N/Nc2cc(C)nc3ccc(Cl)cc23)cc1`, the growth is 8.78% (active).

As to `CCOC(=O)c1cc(-c2ccc([N+](=O)[O-])cc2)n(-c2ccc(C(=O)O)c(O)c2)c1C`, the growth was 58.8% (inactive).

In the case of `O=C(Nc1nc(-c2ccc(Cl)cc2)cs1)c1cc(-c2ccc(Br)cc2)nc2ccc(Cl)cc12`, the growth is 98.7% (inactive).

As to `Cc1cc2c(cc1C)N(C(=O)CCl)CC(=O)N2`, the growth was -12.6% (active).

For the compound `CCc1cnn2c(NCc3ccc[n+]([O-])c3)cc(N3CCCC[C@H]3CCO)nc12`, the growth was -56.3% (active).

As to `CC(=O)Nc1ccc(C(=O)Nc2cc(-c3ccccc3)ccc2N)cc1`, the growth is 110% (inactive).

Regarding `CN1COc2ccc3ccccc3c2C1`, the growth was 111% (inactive).

For the compound `COC(=O)[C@H]1Cc2c([nH]c3ccccc23)[C@H](c2ccc3c(c2)OCO3)N1`, the growth was 102% (inactive).

For the compound `Cn1ncc(CC(=O)O)c1-n1nnc2cc(Cl)ccc2c1=O`, the growth was 89.5% (inactive).

Turning to `COc1cc(-c2cc(-c3nc4ccccc4[nH]3)[nH]n2)cc(OC)c1OC`, the growth was 14.7% (inactive).

On to `CC1(C)C(=O)/C(=C\c2cccnc2)C[C@]2(C)[C@H]3CC[C@@H]4[C@H]5[C@H](C(=O)/C=C/c6cccnc6)CC[C@]5(C(=O)O)CC[C@@]4(C)[C@]3(C)CC[C@@H]12`, for which the growth was -46.4% [100 µM] (active).

On to `COc1ccc(CCN2C(=O)/C(=C/c3ccc(C4Oc5ccccc5C5CC(c6ccccc6)=NN54)cc3)SC2=S)cc1` (stereo unspecified), for which the growth is 118% (inactive).

For the compound `O=C(Nc1ccc(I)cc1F)c1cc(Br)ccc1O`, the growth was -2.63% (active).

For `CN1CCN(Cc2ccc(NC(=O)c3cncc(C#Cc4c(N)ncc5ccccc45)c3)cc2C(F)(F)F)CC1`, the growth was -71.6% (active).

With `C/C=C/CC(C)C(O)C1C(=O)NC(CC)C(=O)N(C)CC(=O)N(C)C(CC(C)C)C(=O)NC(C(C)C)C(=O)N(C)C(CC(C)C)C(=O)NC(C)C(=O)NC(C)C(=O)N(C)C(CC(C)C)C(=O)N(C)C(CC(C)C)C(=O)N(C)C(C(C)C)C(=O)N1C` (stereo unspecified), the growth was 4.57% (active).

As for `c1cc2[nH]ncc2cc1-c1nc2ccc3[nH]ncc3c2c2c1CCCC2`, the growth is -3.32% (active).

In the case of `O=Cc1ccc(O)c2ncccc12`, the growth was 27.4% (inactive).

Take `CCCN(CCSSCCNc1nc(N(C)O)nc(N(C)O)n1)c1nc(N(C)O)nc(N(C)O)n1`: the growth is 15.8% (inactive).

Turning to `COc1cc2nccc(Oc3ccc(NC(=O)C4(C(=O)Nc5ccc(F)cc5)CC4)cc3)c2cc1Oc1ccc(N)cn1`, the growth was 31.7% (inactive).

Turning to `CN(C)c1ccc(N=Nc2ccc(Br)cn2)c(O)c1`, the growth was -6.7% (active).

`Cc1nc2ccccc2c(/C=C/c2ccc(Cl)cc2)c1C(=O)/C=C/c1ccccc1`: the growth was 12.7% (inactive).

For `O=C(NNC(=S)Nc1ccccc1)c1ccc(Nc2ncnc3c2cnn3-c2cccc(Br)c2)cc1`, the growth was 101% (inactive).

Turning to `COc1cc(-c2nn(C(C)(C)C)cc2-c2ccnc(NCCCNS(=O)(=O)c3cccc(F)c3)n2)ccc1Cl`, the growth is 77.8% (inactive).
